How the values were obtained:
Assay in all cases: cross-link between two proteins; cross-linking mass spectrometry
[1] = target: 26S proteasome regulatory subunit RPN7 (UniProt Q06103)
[2] = target: 26S proteasome regulatory subunit RPN8 (UniProt Q08723)
[3] = target: Ubiquitin C-terminal hydrolase RPN11 (UniProt P43588)
[4] = target: 26S proteasome regulatory subunit RPN5 (UniProt Q12250)
[5] = target: 26S proteasome regulatory subunit RPN6 (UniProt Q12377)
[6] = target: 26S proteasome regulatory subunit RPN3 (UniProt P40016)
26S proteasome regulatory subunit RPN3, sequence (P40016 whole entry): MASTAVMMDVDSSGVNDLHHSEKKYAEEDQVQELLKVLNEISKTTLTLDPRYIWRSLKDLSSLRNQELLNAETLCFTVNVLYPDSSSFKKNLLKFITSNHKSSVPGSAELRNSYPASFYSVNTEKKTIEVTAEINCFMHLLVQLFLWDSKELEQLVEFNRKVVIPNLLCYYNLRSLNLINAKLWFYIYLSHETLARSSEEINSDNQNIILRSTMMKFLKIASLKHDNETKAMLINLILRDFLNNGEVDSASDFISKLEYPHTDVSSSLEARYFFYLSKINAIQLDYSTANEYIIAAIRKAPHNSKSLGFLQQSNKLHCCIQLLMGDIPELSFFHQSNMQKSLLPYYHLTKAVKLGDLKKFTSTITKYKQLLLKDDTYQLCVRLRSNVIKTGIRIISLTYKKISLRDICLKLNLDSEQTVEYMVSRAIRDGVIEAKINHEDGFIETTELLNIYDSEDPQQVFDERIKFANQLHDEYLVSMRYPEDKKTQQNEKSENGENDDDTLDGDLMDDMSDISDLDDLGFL

26S proteasome regulatory subunit RPN8, sequence (Q08723 whole entry): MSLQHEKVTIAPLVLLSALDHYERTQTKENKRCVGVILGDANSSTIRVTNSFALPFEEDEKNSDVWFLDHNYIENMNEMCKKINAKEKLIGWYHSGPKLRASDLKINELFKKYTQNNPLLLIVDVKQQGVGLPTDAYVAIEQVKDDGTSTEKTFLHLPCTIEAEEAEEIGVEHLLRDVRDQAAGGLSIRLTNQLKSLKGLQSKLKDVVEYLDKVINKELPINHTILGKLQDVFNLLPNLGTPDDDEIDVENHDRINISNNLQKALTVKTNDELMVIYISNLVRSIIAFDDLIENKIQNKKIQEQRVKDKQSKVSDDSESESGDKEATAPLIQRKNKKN
26S proteasome regulatory subunit RPN5, sequence (Q12250 whole entry): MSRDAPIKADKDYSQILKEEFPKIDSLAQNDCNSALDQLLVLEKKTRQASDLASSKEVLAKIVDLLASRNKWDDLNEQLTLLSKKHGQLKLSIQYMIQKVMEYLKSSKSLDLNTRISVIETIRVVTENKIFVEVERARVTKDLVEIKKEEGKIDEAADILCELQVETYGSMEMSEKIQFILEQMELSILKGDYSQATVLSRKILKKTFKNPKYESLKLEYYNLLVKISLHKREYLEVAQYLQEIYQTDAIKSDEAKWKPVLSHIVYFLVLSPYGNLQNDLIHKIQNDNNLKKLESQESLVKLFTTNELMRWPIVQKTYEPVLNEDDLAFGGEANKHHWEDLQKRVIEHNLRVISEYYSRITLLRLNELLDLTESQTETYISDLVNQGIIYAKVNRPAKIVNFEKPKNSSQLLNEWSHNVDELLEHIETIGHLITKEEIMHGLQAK
26S proteasome regulatory subunit RPN6, sequence (Q12377 whole entry): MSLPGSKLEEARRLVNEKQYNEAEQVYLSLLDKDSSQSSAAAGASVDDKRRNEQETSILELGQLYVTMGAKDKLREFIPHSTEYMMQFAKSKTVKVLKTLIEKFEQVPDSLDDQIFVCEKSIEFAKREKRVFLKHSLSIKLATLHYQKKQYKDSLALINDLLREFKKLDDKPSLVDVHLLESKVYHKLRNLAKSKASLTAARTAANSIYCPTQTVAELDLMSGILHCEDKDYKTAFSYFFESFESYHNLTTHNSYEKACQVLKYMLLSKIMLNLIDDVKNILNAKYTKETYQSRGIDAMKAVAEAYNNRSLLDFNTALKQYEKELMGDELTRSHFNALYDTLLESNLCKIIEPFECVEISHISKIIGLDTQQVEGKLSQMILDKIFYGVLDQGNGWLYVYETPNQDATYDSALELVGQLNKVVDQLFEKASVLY
26S proteasome regulatory subunit RPN7, sequence (Q06103 whole entry): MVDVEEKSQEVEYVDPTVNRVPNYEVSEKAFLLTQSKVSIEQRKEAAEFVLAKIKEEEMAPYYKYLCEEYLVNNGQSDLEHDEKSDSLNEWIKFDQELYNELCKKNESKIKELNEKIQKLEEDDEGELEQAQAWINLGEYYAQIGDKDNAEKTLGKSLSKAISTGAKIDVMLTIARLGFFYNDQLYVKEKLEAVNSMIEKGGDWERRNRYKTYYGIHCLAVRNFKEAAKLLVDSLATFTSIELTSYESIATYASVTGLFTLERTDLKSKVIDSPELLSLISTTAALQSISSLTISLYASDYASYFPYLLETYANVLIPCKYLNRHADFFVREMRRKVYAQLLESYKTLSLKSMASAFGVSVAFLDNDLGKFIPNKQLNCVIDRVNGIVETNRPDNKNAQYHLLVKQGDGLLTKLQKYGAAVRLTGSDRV
Ubiquitin C-terminal hydrolase RPN11, sequence (P43588 whole entry): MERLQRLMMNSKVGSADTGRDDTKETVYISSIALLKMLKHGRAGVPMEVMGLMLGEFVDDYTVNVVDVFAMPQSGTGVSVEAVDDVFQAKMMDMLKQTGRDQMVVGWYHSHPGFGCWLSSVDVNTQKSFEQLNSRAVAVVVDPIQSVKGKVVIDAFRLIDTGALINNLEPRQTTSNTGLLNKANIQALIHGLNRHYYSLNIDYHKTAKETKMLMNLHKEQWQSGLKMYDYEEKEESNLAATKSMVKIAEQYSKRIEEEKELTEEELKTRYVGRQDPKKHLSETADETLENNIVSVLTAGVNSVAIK

Substance: 26S proteasome regulatory subunit RPN3, P40016
- listed as a hit [1]: yes
- listed as a hit [2]: yes
- listed as a hit [3]: yes

Substance: 26S proteasome regulatory subunit RPN8, Q08723
- listed as a hit [4]: yes
- listed as a hit [5]: yes

Substance: 26S proteasome regulatory subunit RPN7, Q06103
- listed as a hit [4]: yes
- listed as a hit [5]: yes
- listed as a hit [2]: yes

Substance: 26S proteasome regulatory subunit RPN5, Q12250
- listed as a hit [5]: yes

Substance: 26S proteasome complex subunit SEM1, O94742
- listed as a hit [6]: yes
- listed as a hit [2]: yes
- listed as a hit [3]: yes

Substance: Ubiquitin C-terminal hydrolase RPN11, P43588
- listed as a hit [4]: yes
- listed as a hit [5]: yes
- listed as a hit [1]: yes

Substance: 26S proteasome regulatory subunit RPN9, Q04062
- listed as a hit [4]: yes
- listed as a hit [2]: yes

Reference: publication PMC4601081
